# Experimental data: PubChem BioAssay (EPA / NIEHS)
# “And” between values parts separate entries of the source, which are not always exact repeats. Equal entries are not always repeated. Inconclusive results are not listed. Some structures have more than one record in an assay (separate samples or runs), and their calls can disagree. The source made the active and inactive calls. The calls were made as follows, unless noted: active = hit-call score of the fitted dose curve at least 0.9, where 1 is the maximum; inactive = score below 0.9.
# How the values were obtained:
# [1] = tested on: DIO2 (gene 1734); experiment: CCTE_GLTED_hDIO2: CCTE's human Deiodinase 2 (DIO2) Inhibition Assay, Great Lakes Toxicology and Ecology Division (GLTED) Lab (AID 2284050; active = hit-call score of the fitted dose curve at least 0.9, where 1 is the maximum)
# Procedure, shortened: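 Triplicate cell-free incubations (3 h) of human DIO2 with chemical preceded colorimetric Sandell-Kolthoff quantitation of liberated iodide; DMSO served as negative control for curve fitting.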
# [2] = tested on: DIO3 (gene 1735); experiment: CCTE_GLTED_hDIO3: CCTE's human Deiodinase 3 (DIO3) Inhibition Assay, Great Lakes Toxicology and Ecology Division (GLTED) Lab (AID 2284055; active = hit-call score of the fitted dose curve at least 0.9, where 1 is the maximum;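 also: potency is for inhibition seen as loss of released iodide signal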)
# Procedure, shortened: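 Steps: incubate adenovirus-produced hDIO3 with chemical for 3 hours; detect freed iodide via cerium-arsenic Sandell-Kolthoff colorimetry; compare with DMSO baseline.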
# [3] = CCTE_Shafer_MEA_acute_LDH: CCTE's Lactate Dehydrogenase Assay for Cytotoxicity in the Neural Acute Assay, Shafer Lab (AID 2284086; active = hit-call score of the fitted dose curve at least 0.9, where 1 is the maximum;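 also: active means LDH release rises above DMSO vehicle level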)
# Procedure, shortened: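 Cytotoxicity readout: spectrophotometric LDH activity in supernatant of rat primary cortical neurons, post-plating day 13 or 15, sampled after 40 min compound exposure; signal gain relative to DMSO baseline.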
# [4] = CCTE_Shafer_MEA_dev_bursting_electrodes_number: CCTE's Neural Network Formation Assay for Number of Bursting Electrodes, Shafer Lab (AID 2284043; active = hit-call score of the fitted dose curve at least 0.9, where 1 is the maximum;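 as to AC50: potency is for loss of bursting electrodes relative to DMSO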)
# Procedure, shortened: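 Counted: electrodes with burst rate ≥1 per 2 min in each well. Cells: primary rat cortex, 1.5 x 10^5/well, on 16-electrode MEA wells. Exposure: DIV 0–12, compound renewed DIV 5 and 9. Recording days 5, 7, 9, 12; AUC vs DMSO baseline.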
# [5] = CCTE_Shafer_MEA_dev_per_burst_interspike_interval: CCTE's Neural Network Formation Assay for Burst Interspike Interval, Shafer Lab (AID 2284044);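 also: mean spike spacing inside bursts as AUC over recordings on days 5 7 9 12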;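 as to AC50: potency for a decrease of within-burst interspike interval below DMSO level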
# Procedure, shortened: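 Primary rat cortical neurons on 48-well MEA plates, exposed from day 0 through day 12, treatment renewed at DIV 5 and 9. Within-burst interspike interval recorded days 5, 7, 9, 12, well-averaged, summarised as AUC; negative fit versus DMSO.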
# [6] = CCTE_Shafer_MEA_dev_burst_duration_mean: CCTE's Neural Network Formation Assay for Mean Burst Duration, Shafer Lab (AID 2284045)
# Procedure, shortened: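 Network-formation assay in primary rat cortical neurons; treatment spans twelve days of development. Mean burst duration per well is integrated by trapezoidal AUC and fitted in the loss-of-signal direction against DMSO baseline.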
# [7] = CCTE_Shafer_MEA_dev_interburst_interval_mean: CCTE's Neural Network Formation Assay for Mean Interburst Interval, Shafer Lab (AID 2284046);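 also: well-mean interburst interval of bursting electrodes as AUC over four recording days; curve fitted for decrease in interburst interval relative to DMSO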
# Procedure, shortened: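 Recordings on days 5, 7, 9 and 12 give well-mean interburst interval across actively bursting electrodes, summarized as area under the curve. Cultures: rat cortical neurons, continuous exposure from day 0, compound renewed at feeds; decrease analyzed versus DMSO.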
# [8] = CCTE_Shafer_MEA_dev_inter_network_spike_interval_mean: CCTE's Neural Network Formation Assay for Mean Inter-network Spike Interval, Shafer Lab (AID 2284047)
# Procedure, shortened: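 Primary rat cortical neurons on 16-electrode MEA wells, exposed from plating day 0 through DIV 12, compound renewed at DIV 5 and 9 media changes. Mean interval between network-spike peaks recorded DIV 5, 7, 9, 12; collapsed as trapezoidal AUC, fitted downward versus DMSO.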
# [9] = CCTE_Shafer_MEA_dev_network_spike_number: CCTE's Neural Network Formation Assay for Number of Network Spikes, Shafer Lab (AID 2284048);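 also: synchronized bursts across electrodes counted on days 5 7 9 12 and integrated as AUC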;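 as to AC50: fit as a loss of signal meaning fewer network spikes than DMSO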
# Procedure, shortened: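 Extracellular recordings from 16-electrode wells track network formation in rat cortical cultures under continuous treatment from plating. The endpoint is network spike number, expressed as AUC across DIV 5–12 relative to DMSO vehicle.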
# [10] = CCTE_Shafer_MEA_dev_network_spike_peak: CCTE's Neural Network Formation Assay for Mean Number of Electrodes in Network Spike, Shafer Lab (AID 2284049);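 as to AC50: fitted for loss of signal meaning fewer electrodes in network spikes than DMSO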
# Procedure, shortened: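 Continuous 12-day exposure of rat cortical cultures, starting at plating, on MEA plates. Endpoint: electrodes participating in network-spike peaks, AUC across DIV 5–12, DMSO as negative control.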
# [11] = CCTE_Shafer_MEA_dev_spike_duration_mean: CCTE's Neural Network Formation Assay for Mean Spike Duration, Shafer Lab (AID 2284051);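 also: mean network spike duration pooled as area under curve over DIV 5 to 12 recordings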;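 as to AC50: potency for a decrease in mean network spike duration versus DMSO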
# Procedure, shortened: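 Primary rat cortical neurons on 16-electrode MEA wells (PEI-coated, laminin in plating drop), exposed from plating through DIV 12 with compound renewed at DIV 5 and 9. Mean network-spike duration recorded DIV 5, 7, 9, 12; trapezoidal AUC across days, DMSO baseline.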
# [12] = CCTE_Shafer_MEA_dev_network_spike_duration_std: CCTE's Neural Network Formation Assay for Standard Deviation of Network Spike Duration, Shafer Lab (AID 2284052);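 also: area under curve of spike duration SD across recording days 5 to 12; hits are decreases in network spike duration SD versus DMSO vehicle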
# Procedure, shortened: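 Primary rat cortical neurons on PEI-coated 16-electrode MEA wells, exposed from plating day 0 through day 12 with compound renewed at DIV 5 and 9. Network spike duration SD recorded on days 5, 7, 9, 12, collapsed as trapezoidal AUC; loss-of-signal fit versus DMSO.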
# [13] = CCTE_Shafer_MEA_dev_per_network_spike_spike_number_mean: CCTE's Neural Network Formation Assay for Mean Number of Spikes in a Network Spike, Shafer Lab (AID 2284053)
# Procedure, shortened: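 Primary rat cortical neurons on 48-well, 16-electrode MEA plates were exposed from plating to DIV 12, with dosing renewed on DIV 5 and 9. Spikes per network spike (0.05 s peak window) were recorded on DIV 5, 7, 9 and 12 and collapsed as trapezoidal AUC versus DMSO.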
# [14] = CCTE_Shafer_MEA_dev_per_network_spike_spike_percent: CCTE's Neural Network Formation Assay for Percent of Spikes in a Network Spike, Shafer Lab (AID 2284054)
# Procedure, shortened: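 Developing networks of rat cortical neurons are dosed at day 0 and recorded extracellularly four times up to day 12. The endpoint is the area under the curve of percent spikes in network spikes, fitted in the negative direction relative to DMSO.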
# [15] = CCTE_Shafer_MEA_dev_mutual_information_norm: CCTE's Neural Network Formation Assay for Mutual Information Normalization, Shafer Lab (AID 2284091);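 as to AC50: mutual information between electrodes summarised as area under curve across four recording days; potency is for a decrease in mutual information relative to DMSO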
# Procedure, shortened: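 Exposure of primary rat cortical neurons began at plating and ran to DIV 12, with full media and treatment renewal after DIV 5 and 9 recordings. Mutual information AUC (DIV 5–12) was analysed for loss versus DMSO.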
# [16] = CCTE_Shafer_MEA_dev_LDH: CCTE's Lactate Dehydrogenase Assay for Cytotoxicity in the Neural Network Formation Assay, Shafer Lab (AID 2284068; active = hit-call score of the fitted dose curve at least 0.9, where 1 is the maximum;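 also: exposure for twelve days from plating with re-dosing on DIV 5 and 9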)
# Procedure, shortened: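 Primary rat cortical neurons were plated on PEI/laminin MEA plates and exposed from day 0 for twelve days, with compound renewed at DIV 5 and 9. Cytotoxicity was determined by spectrophotometric LDH assay relative to DMSO.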
# [17] = UKN5_HCS_SBAD2_cell_viability: Viability Assessment in the University of Konstanz (UKN) Leist Lab Neurite Outgrowth Assay in human iPSC-derived immature Dorsal Root Ganglia Neurons (UKN5) (AID 2284056)
# Procedure, shortened: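 iPSC-derived immature peripheral neurons (SBAD2) seeded on Matrigel with CHIR99021, SU5402 and DAPT, dosed 1 h later for 24 h. Viability from Hoechst H-33342 and calcein-AM live staining, high-content imaging; bidirectional fit versus DMSO.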
# [18] = UKN5_HCS_SBAD2_neurite_outgrowth: University of Konstanz (UKN) Leist Lab Neurite Outgrowth Assay in human iPSC-derived immature Dorsal Root Ganglia Neurons (UKN5) (AID 2284070); conditions: actives raise or lower the signal
# Procedure, shortened: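 Neurite outgrowth is quantified as calcein-AM-labelled neurite area in human iPSC-derived peripheral neurons treated for 24 h, starting 1 h after plating in medium with CHIR99021 (1.5 uM), SU5402 (5 uM) and DAPT (5 uM).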
# [19] = CCTE_Shafer_MEA_dev_AB: CCTE's Alamar Blue Assay for Cytotoxicity in the Neural Network Formation Assay, Shafer Lab (AID 2284083; active = hit-call score of the fitted dose curve at least 0.9, where 1 is the maximum;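 also: twelve days of exposure from plating with re-dosing on DIV 5 and 9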)
# Procedure, shortened: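 Primary rat cortical neurons on PEI-coated 48-well MEA plates, 1.5 x 10^5 cells/well in laminin drop; compound exposure from day 0 of plating for twelve days, renewed at medium changes on DIV 5 and 9. Viability read as resazurin reduction by fluorescence, relative to DMSO.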
smiles,measurement,setting,value
CC=C1CC2C=CC1C2 (stereo not given),AC50,[1],100 µM (active)
same,AC50,[2],47.9 µM (active)
CCN(CCC#N)c1ccc(N=Nc2c(Cl)cc([N+](=O)[O-])cc2Cl)cc1,outcome,[1],inactive
same,AC50,[2],63.7 µM (active)
CC(C)C1=CC2=CC[C@@H]3[C@](C)(CCC[C@@]3(C)C(=O)O)[C@H]2CC1,AC50,[1],100 µM (active)
same,AC50,[2],79.8 µM (active)
CCO[Si](C)(OCC)OCC,outcome,[3],inactive
CCCCC(CC)COCC1CO1 (stereo not given),outcome,[3],inactive
O=S1(=O)OC(c2ccc(O)cc2)(c2ccc(O)cc2)c2ccccc21,AC50,[1],100 µM (active)
same,AC50,[2],100 µM (active)
CC1(C)S[C@@H]2[C@H](NC(=O)COc3ccccc3)C(=O)N2[C@H]1C(=O)O,outcome,[4],inactive
same,outcome,[5],inactive
same,outcome,[6],inactive
same,outcome,[7],inactive
same,outcome,[8],inactive
same,outcome,[9],inactive
same,outcome,[10],inactive
same,outcome,[11],inactive
same,outcome,[12],inactive
same,outcome,[13],inactive
same,outcome,[14],inactive
same,outcome,[15],inactive
O=C(C=Cc1ccccc1)OCc1ccccc1,AC50,[1],14.6 µM (active)
same,AC50,[2],5.5 µM (active)
COC(F)(F)C(F)(C(F)(F)F)C(F)(F)F,outcome,[4],inactive
same,outcome,[5],inactive
same,outcome,[6],inactive
same,outcome,[7],inactive
same,outcome,[8],inactive
same,outcome,[9],inactive
same,outcome,[10],inactive
same,outcome,[11],inactive
same,outcome,[12],inactive
same,outcome,[13],inactive
same,outcome,[14],inactive
same,outcome,[15],inactive
CCCCCCCC[N+](C)(CCCCCCCC)CCCCCCCC,AC50,[1],20.6 µM (active)
same,AC50,[2],3.85 µM (active)
CCOC(=O)c1ccccc1C(=C1C=C(Br)C(=O)C(Br)=C1)c1cc(Br)c(O)c(Br)c1,outcome,[3],inactive
CN1C(=O)N(C)C(O)C1O (stereo not given),outcome,[3],inactive
c1ccc2c(c1)ccc1cc3c(ccc4ccccc43)cc12,outcome,[4],inactive
same,outcome,[5],inactive
same,outcome,[6],inactive
same,outcome,[7],inactive
same,outcome,[8],inactive
same,outcome,[9],inactive
same,outcome,[10],inactive
same,outcome,[11],inactive
same,outcome,[12],inactive
same,outcome,[13],inactive
same,outcome,[14],inactive
same,outcome,[16],inactive
same,outcome,[15],inactive
CCCCCCCCCCCCCOP(=O)(O)O,AC50,[1],80.5 µM (active)
same,AC50,[2],12 µM (active)
O=C1CCCN1CCO,outcome,[3],inactive
C=C[Si](OC(C)=O)(OC(C)=O)OC(C)=O,outcome,[3],inactive
Cc1ccc(N/N=c2\c(=O)cc/c(=N/Nc3ccc(S(=O)(=O)O)cc3)c2=O)c(C)c1,outcome,[1],inactive
same,AC50,[2],114 µM (active)
Nc1ncn([C@@H]2O[C@H](CO)[C@@H](O)[C@H]2O)c(=O)n1,AC50,[4],1.34 µM (active)
same,outcome,[4],inactive
same,AC50,[5],2.4 µM (active)
same,outcome,[5],inactive
same,outcome,[6],inactive
same,outcome,[7],inactive
same,outcome,[8],inactive
same,AC50,[9],2.26 µM (active)
same,outcome,[9],inactive
same,AC50,[10],4.18 µM (active)
same,outcome,[10],inactive
same,AC50,[11],4.17 µM (active)
same,outcome,[11],inactive
same,outcome,[12],inactive
same,AC50,[13],2.56 µM (active)
same,outcome,[13],inactive
same,AC50,[14],4.31 µM (active)
same,outcome,[14],inactive
same,outcome,[17],inactive
same,AC50,[16],5.16 µM (active)
same,outcome,[16],inactive
same,AC50,[18],10 µM (active)
same,AC50,[19],5 nM (active) and 15 µM (active)
same,outcome,[3],inactive
same,AC50,[15],1.39 µM (active)
same,outcome,[15],inactive
